# Measured values taken from PubChem BioAssay (NCATS).
# Values joined by “and” are separate entries in the source; they are usually repeats but may differ in a detail not shown here. Equal entries are not always repeated. Records with an inconclusive call do not appear. Entries that show only a call come without a potency. A structure can be active in one record and inactive in another. Active and inactive are the calls of the source. Unless noted, calls come from the whole dose curve.
# Legend:
# [1] = qHTS for Inhibitors of the Functional Ribonucleoprotein Complex (vRNP) of Lassa (LASV) Arenavirus: LASV Primary Screen - GLuc reporter signal (AID 1347082; calls by dose curve; tested in HEK293 reporter line; note: nearly all actives have a fitted effect of over 60% in size)
# [2] = qHTS for Inhibitors of the Functional Ribonucleoprotein Complex (vRNP) of Lassa (LASV) Arenavirus: Viability assay - alamar blue signal for LASV Primary Screen (AID 1347083; calls by dose curve; tested in HEK293 reporter line; note: nearly all actives have a fitted effect of over 80% in size)
# [3] = qHTS for Inhibitors of the Functional Ribonucleoprotein Complex (vRNP) of Lymphocytic Choriomeningitis Arenaviruses (LCMV): Viability assay - alamar blue signal for LCMV Primary Screen (AID 1347085; calls by dose curve; tested in HEK293 reporter line; note: nearly all actives have a fitted effect of over 80% in size)
# [4] = target: Nucleoprotein (Lymphocytic choriomeningitis virus (strain Armstrong)) (UniProt P09992); experiment: qHTS for Inhibitors of the Functional Ribonucleoprotein Complex (vRNP) of Lymphocytic Choriomeningitis Arenaviruses (LCMV): LCMV Primary Screen - GLuc reporter signal (AID 1347086); note: nearly all actives have a fitted effect of over 70% in size
# Sequence of Nucleoprotein (Lymphocytic choriomeningitis virus (strain Armstrong)) (P09992 whole entry, looked up): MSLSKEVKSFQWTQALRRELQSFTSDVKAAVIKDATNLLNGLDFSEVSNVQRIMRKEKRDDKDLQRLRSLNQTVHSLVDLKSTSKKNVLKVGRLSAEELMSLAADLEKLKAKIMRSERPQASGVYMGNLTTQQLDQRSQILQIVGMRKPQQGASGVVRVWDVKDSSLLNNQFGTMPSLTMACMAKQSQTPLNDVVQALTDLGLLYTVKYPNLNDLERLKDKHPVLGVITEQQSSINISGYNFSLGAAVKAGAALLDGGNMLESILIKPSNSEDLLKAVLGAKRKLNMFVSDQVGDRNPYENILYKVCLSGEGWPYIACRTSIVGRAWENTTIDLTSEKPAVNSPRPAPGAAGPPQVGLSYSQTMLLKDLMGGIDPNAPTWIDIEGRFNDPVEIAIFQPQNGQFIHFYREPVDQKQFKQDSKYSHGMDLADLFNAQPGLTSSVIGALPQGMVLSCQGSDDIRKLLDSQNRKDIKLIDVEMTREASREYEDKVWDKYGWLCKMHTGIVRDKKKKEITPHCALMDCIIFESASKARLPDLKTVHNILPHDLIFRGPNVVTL
# [5] = system: Zika virus NS2B-NS3 protease; experiment: Primary screen GU AMC qHTS for Zika virus inhibitors (AID 1347154; active = well fitted curve in the direction sought with a large enough effect; an effect the other way counts as inactive or inconclusive; note: nearly all actives have a fitted effect of over 70% in size)
# Summary of the method: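 Unlinked Zika NS2B hydrophilic domain–NS3 protease complex at 25 nM in 10 mM Tris-HCl pH 8.0, 0.01% Tween 20, with an AMC peptide substrate. Fluorescence change (340/450 nm) over 15 min at room temperature, normalized to controls, fitted to 4-parameter Hill.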
# [6] = Primary qHTS for small molecule stabilizers of the endoplasmic reticulum resident proteome: Secreted ER Calcium Modulated Protein (SERCaMP) assay (AID 1508630; active = well fitted curve in the direction sought with a large enough effect; an effect the other way counts as inactive or inconclusive)
# Summary of the method: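 The SH-SY5Y reporter protocol was run at 3 concentrations up to 38.3 uM (primary) or 11 concentrations (follow-up): 16 h compound, 100 nM thapsigargin for 4 h, then extracellular luciferase luminescence.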
# [7] = Primary qHTS for inhibitors of SARS-S pseudo-typed particle cell entry (AID 1479145); note: nearly all actives have a fitted effect of over 45% in size
# [8] = Primary qHTS for Huh7 cytotoxicity: counterscreen for inhibitors of MERS-S pseudotyped particle cell entry (AID 1479147); conditions: outcome: dose series up to 57.1 µM unless noted
# [9] = Primary qHTS for inhibitors of MERS-S pseudo-typed particle cell entry (AID 1479149); note: nearly all actives have a fitted effect of over 60% in size
# [10] = Primary qHTS for Vero E6 cytotoxicity: counterscreen for inhibitors of SARS-S pseudo-typed particle cell entry (AID 1479150); conditions: outcome: dose series up to 57.1 µM unless noted
# [11] = Cytotoxicity counterscreen for inhibitors of SARS-CoV-2 cell entry (AID 1645845); note: nearly all actives have a fitted effect of over 50% in size
# Summary of the method: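 Counterscreen run in the same HEK293-ACE2 line as the pseudotyped-particle entry assay, without particles. Viability after 48 h at 37 C was read as ATP luminescence, scaled between cell-containing and cell-free wells.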
# [12] = Primary qHTS to identify inhibitors of SARS-CoV-2 cell entry (AID 1645846); conditions: activity change, negative = inhibition: at 57.1 µM (top of the series) unless noted; note: nearly all actives have a fitted effect of over 45% in size
# Summary of the method: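 HEK293-ACE2 (Expi293F, stable hACE2), 1500 cells/well, o/n 37C; cpd 23 nL pin, 1 h; MLV-PP w/ SARS-CoV-2-S (Wuhan-Hu-1, Δ19 C-term); 48 h 37C; Bright-Glo luminescence; normalized vs S-PP and bald PP.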
# [13] = Validation of Assay for Modulators of Lamin A Splicing (AID 1459; active = well fitted curve in the direction sought with a large enough effect in the signal ratio; the % refers to the signal ratio;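 note: cells exposed to compound for two days before reading; ratio rise marks activators and ratio drop marks inhibitors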)
# Summary of the method: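 Readout: ratio of GFP (500-530 nm) to RFP (575-640 nm) total object intensity by 488 nm laser-scanning cytometry after 48 hrs. Cells were HeLa S3 clones carrying lamin A-EGFP minigene plus DsRed2 viability reporter; vehicle 0.5% DMSO final.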
# [14] = qHTS for differential inhibitors of proliferation of Plasmodium falciparum line 7G8 (AID 1815; active = well fitted curve in the direction sought with a large enough effect; an effect the other way counts as inactive or inconclusive;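 note: parasite growth measured after three days of incubation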)
# [15] = qHTS for differential inhibitors of proliferation of Plasmodium falciparum line GB4 (AID 1816; active = well fitted curve in the direction sought with a large enough effect; an effect the other way counts as inactive or inconclusive;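 note: potency is the fitted concentration of half-maximal effect; parasite growth measured after 72 h incubation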); conditions: Potency: Plasmodium falciparum GB4 proliferation inhibition
# [16] = qHTS for differential inhibitors of proliferation of Plasmodium falciparum line Dd2 (AID 1882; active = well fitted curve in the direction sought with a large enough effect; an effect the other way counts as inactive or inconclusive;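 note: compound exposure of 72 h on infected erythrocytes; nearly all actives have a fitted effect of over 65% in size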); conditions: Potency: Plasmodium falciparum Dd2 proliferation inhibition
# Summary of the method: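 RBC culture, 0.3% parasitemia / 2.5% Hct final; cpd added by pin tool in DMSO; 72 h, 37 C, 5% CO2; lysis buffer + SYBR Green I, o/n RT dark; FI 485/535; norm. to artemisinin 0.29 uM and DMSO.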
# [17] = High Content Imaging Cell-Based qHTS for Inhibitors of the mTORC1 Signaling Pathway in MEF Cells (AID 2667; active = well fitted curve in the direction sought with a large enough effect; an effect the other way counts as inactive or inconclusive;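 note: Tsc2-/- p53-/- MEFs stably re-expressing wild-type Tsc2 exposed 24 h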)
# Summary of the method: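 Read-out is the share of phospho-rpS6-positive cells per well, from Hoechst-normalized Alexa-488 Ser235/236 staining imaged on IN Cell. Cells: WT Tsc2-expressing Tsc2-/-, p53-/- MEFs exposed to compound for 24 hrs.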
# [18] = Validation screen for inhibitors of Lassa infection (AID 463096)
# [19] = target: DNA polymerase III PolC-type (Bacillus subtilis (strain 168)) (UniProt P13267); experiment: qHTS Validation Assay for the Inhibitors of DNA Replication in Gram-Positive Bacteria (AID 485295; active = well fitted curve in the direction sought with a large enough effect; an effect the other way counts as inactive or inconclusive;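 note: reconstituted holoenzyme with PolC plus beta clamp SSB and primase; PicoGreen fluorescence of double-stranded DNA made on primed circular M13 template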)
# Sequence of DNA polymerase III PolC-type (Bacillus subtilis (strain 168)) (P13267 whole entry, looked up): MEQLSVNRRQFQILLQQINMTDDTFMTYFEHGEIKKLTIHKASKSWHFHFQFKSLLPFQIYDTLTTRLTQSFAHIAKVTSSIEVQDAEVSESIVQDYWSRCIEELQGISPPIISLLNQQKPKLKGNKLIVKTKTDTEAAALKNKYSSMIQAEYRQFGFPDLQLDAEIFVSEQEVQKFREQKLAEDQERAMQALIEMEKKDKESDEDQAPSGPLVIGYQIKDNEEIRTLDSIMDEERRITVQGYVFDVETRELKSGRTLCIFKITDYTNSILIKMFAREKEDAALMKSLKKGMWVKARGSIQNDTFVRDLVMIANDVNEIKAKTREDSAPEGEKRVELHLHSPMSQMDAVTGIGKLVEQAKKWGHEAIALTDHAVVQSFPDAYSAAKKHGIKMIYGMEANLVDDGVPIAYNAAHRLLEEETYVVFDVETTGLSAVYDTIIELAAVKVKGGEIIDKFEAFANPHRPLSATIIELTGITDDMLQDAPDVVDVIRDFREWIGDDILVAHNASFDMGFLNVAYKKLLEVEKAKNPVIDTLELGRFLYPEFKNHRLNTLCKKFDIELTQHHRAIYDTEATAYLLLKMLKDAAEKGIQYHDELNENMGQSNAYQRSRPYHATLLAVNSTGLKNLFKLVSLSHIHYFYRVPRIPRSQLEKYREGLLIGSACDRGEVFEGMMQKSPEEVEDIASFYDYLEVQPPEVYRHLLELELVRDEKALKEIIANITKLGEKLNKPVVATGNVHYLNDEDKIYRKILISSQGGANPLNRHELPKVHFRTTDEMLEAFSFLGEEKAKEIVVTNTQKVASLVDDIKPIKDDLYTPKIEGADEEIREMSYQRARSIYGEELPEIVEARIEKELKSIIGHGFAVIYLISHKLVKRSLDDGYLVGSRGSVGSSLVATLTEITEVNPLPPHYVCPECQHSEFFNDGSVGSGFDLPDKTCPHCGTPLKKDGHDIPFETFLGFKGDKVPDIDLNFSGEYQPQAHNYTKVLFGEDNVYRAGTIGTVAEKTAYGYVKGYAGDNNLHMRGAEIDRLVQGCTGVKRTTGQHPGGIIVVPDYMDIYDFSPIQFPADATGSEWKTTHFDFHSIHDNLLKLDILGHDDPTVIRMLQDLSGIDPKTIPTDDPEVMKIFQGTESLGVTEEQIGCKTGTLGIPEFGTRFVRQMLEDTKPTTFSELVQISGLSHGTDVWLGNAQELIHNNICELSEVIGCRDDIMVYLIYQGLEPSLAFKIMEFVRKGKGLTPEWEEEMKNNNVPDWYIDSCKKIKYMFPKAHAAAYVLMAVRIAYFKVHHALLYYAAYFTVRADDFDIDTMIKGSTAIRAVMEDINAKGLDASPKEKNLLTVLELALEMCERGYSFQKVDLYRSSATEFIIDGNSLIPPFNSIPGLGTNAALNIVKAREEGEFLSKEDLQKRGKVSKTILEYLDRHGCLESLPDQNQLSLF
# Summary of the method: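 PicoGreen fluorescence (ex 480–485/em 535–540 nm) reports dsDNA synthesized on ssM13Gori template with dNTPs/NTPs. Enzyme: holoenzyme rebuilt from purified PolC, beta subunit, SSB and primase. Compound preincubated before substrate addition; RT throughout.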
# [20] = target: ATP-dependent 6-phosphofructokinase (Trypanosoma brucei brucei) (UniProt O15648); experiment: qHTS Validation Assay to Find Inhibitors of T. brucei phosphofructokinase (AID 485368; active = well fitted curve in the direction sought with a large enough effect; an effect the other way counts as inactive or inconclusive); conditions: T. brucei PFK enzyme assay, qHTS 7-point titration; at 57.5 µM (top of the series)
# Sequence of ATP-dependent 6-phosphofructokinase (Trypanosoma brucei brucei) (O15648 whole entry, looked up): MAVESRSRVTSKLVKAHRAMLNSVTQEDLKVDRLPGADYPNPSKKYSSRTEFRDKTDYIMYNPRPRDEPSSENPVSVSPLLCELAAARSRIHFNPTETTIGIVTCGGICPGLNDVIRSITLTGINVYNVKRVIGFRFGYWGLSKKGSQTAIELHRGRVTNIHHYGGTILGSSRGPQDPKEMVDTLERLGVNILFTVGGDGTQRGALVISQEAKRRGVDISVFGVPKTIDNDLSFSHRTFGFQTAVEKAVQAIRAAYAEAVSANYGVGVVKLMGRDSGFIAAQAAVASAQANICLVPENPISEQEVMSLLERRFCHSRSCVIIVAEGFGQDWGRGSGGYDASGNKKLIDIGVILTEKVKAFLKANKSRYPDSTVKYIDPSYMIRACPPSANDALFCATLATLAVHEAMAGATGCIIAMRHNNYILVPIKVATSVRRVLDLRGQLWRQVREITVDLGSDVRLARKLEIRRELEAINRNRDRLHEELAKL
# Summary of the method: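 Luminescent ADP detection measures PFK turnover of fructose-6-phosphate (0.5 mM) with ATP (0.1 mM) at pH 8.0. Reaction runs 45 min at room temperature with 1.25 nM enzyme; inhibitors tested as titrations up to 57 uM.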
# [21] = target: Arylsulfatase A (Homo sapiens) (UniProt P15289); experiment: qHTS screen for enhancers of Arylsulfatase A (ASA1): LOPAC Validation Assay (AID 720538; active = well fitted curve in the direction sought with a large enough effect; an effect the other way counts as inactive or inconclusive)
# Sequence of Arylsulfatase A (Homo sapiens) (P15289 whole entry, looked up): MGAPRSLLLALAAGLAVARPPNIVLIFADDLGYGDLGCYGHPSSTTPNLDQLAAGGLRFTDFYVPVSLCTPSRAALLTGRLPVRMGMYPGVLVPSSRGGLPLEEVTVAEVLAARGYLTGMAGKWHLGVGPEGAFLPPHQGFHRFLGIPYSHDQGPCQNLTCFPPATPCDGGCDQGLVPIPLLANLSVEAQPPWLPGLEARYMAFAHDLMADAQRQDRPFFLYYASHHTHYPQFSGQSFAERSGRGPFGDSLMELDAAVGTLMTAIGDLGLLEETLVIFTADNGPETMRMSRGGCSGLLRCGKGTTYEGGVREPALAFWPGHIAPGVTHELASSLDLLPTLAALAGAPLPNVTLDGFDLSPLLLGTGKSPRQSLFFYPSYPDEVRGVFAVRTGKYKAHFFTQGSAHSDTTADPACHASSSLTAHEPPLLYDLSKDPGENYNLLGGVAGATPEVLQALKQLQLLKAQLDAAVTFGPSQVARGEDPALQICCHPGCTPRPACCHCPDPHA
# Summary of the method: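 Read-out: fluorescence at Ex=525/Em=598 nm after 1N NaOH final stop. Patient fibroblasts carrying ASA-I179S had 48h compound exposure, then 14h room-temperature pNCS hydrolysis (0.5mM final) in lysis buffer. Signal increase = enhanced activity.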
# [22] = qHTS profiling of the MIPE4 collection as inhibitors of Plasmodium falciparum (3D7) proliferation (AID 743344; call rule not given here); conditions: P. falciparum 3D7 in erythrocytes, SYBR Green DNA fluorescence, 72 h; at 28.5 µM (top of the series) unless noted
# Summary of the method: (§1)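 Parasite DNA was quantified by SYBR Green I fluorescence (ex 485, em 535 nm) after overnight lysis in saponin/Triton buffer at room temperature. Cultures at 0.3% parasitemia and 2.5% hematocrit were first exposed to compound for 72 h at 37 C; signals were normalised to artemisinin (0.29 uM) and vehicle wells.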
# [23] = qHTS profiling of the MIPE4 collection as inhibitors of Plasmodium falciparum (DD2) proliferation (AID 743345; call rule not given here); conditions: P. falciparum Dd2 in erythrocytes, SYBR Green DNA, 72 h; at 28.5 µM (top of the series) unless noted
# Summary of the method: as §1
# [24] = qHTS profiling of the MIPE4 collection as inhibitors of Plasmodium falciparum (DD2) proliferation (Rep 2) (AID 743346; call rule not given here); conditions: P. falciparum Dd2 in erythrocytes, SYBR Green DNA, 72 h; at 28.5 µM (top of the series) unless noted
# Summary of the method: as §1
# [25] = target: Cytochrome P450 1A2 (Homo sapiens) (UniProt P05177); experiment: p450-cyp1a2 (AID 410); note: potency is the fitted concentration of half-maximal effect
# Sequence of Cytochrome P450 1A2 (Homo sapiens) (P05177 whole entry, looked up): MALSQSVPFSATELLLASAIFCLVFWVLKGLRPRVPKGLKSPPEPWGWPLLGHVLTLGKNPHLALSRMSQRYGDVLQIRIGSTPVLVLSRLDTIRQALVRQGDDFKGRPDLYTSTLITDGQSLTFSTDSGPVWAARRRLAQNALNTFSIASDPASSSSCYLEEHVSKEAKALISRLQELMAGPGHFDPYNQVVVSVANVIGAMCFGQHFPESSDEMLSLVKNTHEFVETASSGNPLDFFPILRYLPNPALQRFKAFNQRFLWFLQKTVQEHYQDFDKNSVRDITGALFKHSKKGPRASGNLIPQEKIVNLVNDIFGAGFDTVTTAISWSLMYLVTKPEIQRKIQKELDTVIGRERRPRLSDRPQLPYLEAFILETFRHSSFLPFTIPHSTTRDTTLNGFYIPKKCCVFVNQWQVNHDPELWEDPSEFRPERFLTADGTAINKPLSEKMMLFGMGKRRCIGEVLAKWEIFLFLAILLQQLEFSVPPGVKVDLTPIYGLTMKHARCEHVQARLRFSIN
# Summary of the method: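 20nM CYP1A2, 100uM Luciferin-ME (=Km), 100mM KPO4; cpd 10 min RT; +NADPH regen, 60 min RT; stop/detect 20 min; luminescence. Normalized to furafylline 57 uM = full inhibition.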
# [26] = NFAT Signaling Pathway (AID 444; active = well fitted curve in either direction with a large enough effect, not every such curve was filed as active;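 note: carbachol stimulus at about its EC50 of 1 µM final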); conditions: Jurkat NFAT-bla M1, carbachol, beta-lactamase ratio, 5 h; at 17.2 µM (top of the series)
# Summary of the method: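 Jurkat cells with NFAT-driven β-lactamase reporter and co-expressed M1 receptor, stimulated with carbachol (final 1 uM, ~EC50), compound titration, 5 h at 37 °C. CCF4 loaded 1 h at RT; 460/530 nm ratio gave %activity and AC50.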
# [27] = target: Glucocorticoid receptor (Homo sapiens) (UniProt P04150); experiment: GR-EFC Redistribution (AID 451); conditions: CHO-K1 GR-EFC translocation, beta-gal luminescence, 2 h; note: potency is the fitted concentration of half-maximal effect
# Sequence of Glucocorticoid receptor (Homo sapiens) (P04150 whole entry, looked up, the tested form may be a part): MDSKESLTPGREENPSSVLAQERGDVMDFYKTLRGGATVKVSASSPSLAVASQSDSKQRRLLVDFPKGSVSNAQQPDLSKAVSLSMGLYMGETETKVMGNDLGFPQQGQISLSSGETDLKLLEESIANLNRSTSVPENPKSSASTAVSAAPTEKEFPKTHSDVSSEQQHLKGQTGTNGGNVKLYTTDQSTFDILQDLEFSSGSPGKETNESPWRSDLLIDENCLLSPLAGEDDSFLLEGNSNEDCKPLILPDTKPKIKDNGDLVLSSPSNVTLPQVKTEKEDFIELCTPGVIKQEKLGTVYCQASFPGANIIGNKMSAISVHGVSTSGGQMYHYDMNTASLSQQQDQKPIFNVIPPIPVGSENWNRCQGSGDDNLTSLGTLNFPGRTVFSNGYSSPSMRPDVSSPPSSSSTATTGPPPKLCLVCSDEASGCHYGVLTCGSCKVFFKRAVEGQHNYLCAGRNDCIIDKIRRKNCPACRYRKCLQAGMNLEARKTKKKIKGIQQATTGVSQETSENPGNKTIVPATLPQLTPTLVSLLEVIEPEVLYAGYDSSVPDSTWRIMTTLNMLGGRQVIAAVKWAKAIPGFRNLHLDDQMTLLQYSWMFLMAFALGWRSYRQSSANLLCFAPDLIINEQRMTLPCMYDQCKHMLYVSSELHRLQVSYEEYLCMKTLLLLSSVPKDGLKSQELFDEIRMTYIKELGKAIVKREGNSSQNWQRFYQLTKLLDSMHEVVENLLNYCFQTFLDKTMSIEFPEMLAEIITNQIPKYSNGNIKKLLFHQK
# Summary of the method: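 CHO-K1 cells expressing nuclear EA and GR-ED fragments of b-gal; compounds titrated up to 46 uM final, 2 h at 37 C. GR nuclear translocation read as complemented b-gal luminescence after 1 h RT detection.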
# [28] = target: Mitogen-activated protein kinase 10 (Mus musculus) (UniProt Q61831); experiment: JNK3 AlphaScreen Assay (AID 530; active = well fitted curve in either direction with a large enough effect, not every such curve was filed as active;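 note: kinase came from lysate of stimulated human HepG2 cells; signal reports phosphorylation of biotinylated GST-cJun 1-79 at Ser73 with 10 µM ATP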)
# Summary of the method: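 HepG2 lysate (IL-1b/TNFa pre-activated) + biotin-GST-cJun 1-79 + anti-pSer73 cJun; cpd titration, 15 min RT; ATP 10 uM start; Tris pH 7.6, MgCl2, DTT, vanadate; beads in EDTA buffer; AlphaScreen.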
# [29] = target: 3',5'-cyclic-AMP phosphodiesterase 4B (Homo sapiens) (UniProt Q07343); experiment: qHTS Assay for Inhibitors of PDE-IV (AID 607; active = well fitted activation curve with a large enough effect in the main read-out, with a control signal flat, not every such curve was filed as active)
# Sequence of 3',5'-cyclic-AMP phosphodiesterase 4B (Homo sapiens) (Q07343 whole entry, looked up): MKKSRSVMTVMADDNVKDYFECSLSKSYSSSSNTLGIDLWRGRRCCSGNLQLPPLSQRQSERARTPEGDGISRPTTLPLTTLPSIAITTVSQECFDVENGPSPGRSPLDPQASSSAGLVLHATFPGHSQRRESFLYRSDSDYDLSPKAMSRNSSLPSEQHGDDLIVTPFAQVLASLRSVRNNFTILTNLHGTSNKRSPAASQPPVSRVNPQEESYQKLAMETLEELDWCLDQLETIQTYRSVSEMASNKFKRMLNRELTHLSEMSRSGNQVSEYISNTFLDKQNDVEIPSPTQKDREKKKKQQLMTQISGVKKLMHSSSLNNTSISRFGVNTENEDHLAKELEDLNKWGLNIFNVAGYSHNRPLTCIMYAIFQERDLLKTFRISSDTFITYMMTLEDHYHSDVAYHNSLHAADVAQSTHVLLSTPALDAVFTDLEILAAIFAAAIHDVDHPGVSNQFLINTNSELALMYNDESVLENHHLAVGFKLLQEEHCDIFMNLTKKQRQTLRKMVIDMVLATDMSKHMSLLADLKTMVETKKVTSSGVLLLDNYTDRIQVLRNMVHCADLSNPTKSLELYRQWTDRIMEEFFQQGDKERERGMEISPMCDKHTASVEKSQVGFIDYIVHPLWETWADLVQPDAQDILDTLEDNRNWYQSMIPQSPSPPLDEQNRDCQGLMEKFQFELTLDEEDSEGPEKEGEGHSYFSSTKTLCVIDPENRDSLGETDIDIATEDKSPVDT
# Summary of the method: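 HEK293 ACTOne cells with CNG channel (1000/well), endogenous PDE4; membrane potential dye, compounds up to 22.9 uM final. Fluorescence Ex 535/Em 590; RO 20-1724 (100 uM final) as reference.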
# [30] = target: Cytochrome P450 2C19 (Homo sapiens) (UniProt P33261); experiment: qHTS Assay for Inhibitors and Substrates of Cytochrome P450 2C19 (AID 899; active = well fitted curve in the direction sought with a large enough effect; an effect the other way counts as inactive or inconclusive; note: potency is the fitted concentration of half-maximal effect; nearly all actives have a fitted effect of over 60% in size)
# Summary of the method: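 Luminescent read-out of luciferin formed from Luciferin-H EGE (10uM, equal to KM). Enzyme 5nM in 50mM KPO4; compound added, 10 min at 37C, then NADPH regenerating system for 60 min at 37C. Full inhibition defined by 57uM ketoconazole.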
# [31] = target: DNA dC->dU-editing enzyme APOBEC-3G (Homo sapiens) (UniProt Q9HC16); experiment: qHTS for inhibitors of Vif-A3G interactions: Validation (AID 588379; active = well fitted curve in the direction sought with a large enough effect; an effect the other way counts as inactive or inconclusive)
# Summary of the method: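 Yellow fluorescence (Ex 488, Em 500-530) of Vif-coexpressing HeLa A3G-eYFP cells, scanned by Acumen cytometer, reports blocked A3G degradation. Cells plated at 700/well overnight at 37 deg C before compound addition, then a further overnight compound incubation at 37 deg C.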
smiles,measurement,setting,value
CCN1C[C@]2(COC(=O)c3ccccc3N3C(=O)CC(C)C3=O)CC[C@H](OC)[C@@]34C5C[C@@H]6[C@@H](OC)C[C@@](O)(C5[C@H]6OC)[C@](O)([C@@H](OC)C23)[C@@H]14 (stereo partly specified),Potency,[1],inactive
same,Potency,[2],inactive
same,Potency,[3],inactive
same,Potency,[4],inactive
same,Potency,[5],inactive
same,Potency,[6],inactive
CCCCCCCCCCCCCCCC(=O)OC[C@@H](NC(=O)C(Cl)Cl)[C@H](O)c1ccc([N+](=O)[O-])cc1,Potency,[1],inactive
same,Potency,[2],inactive
same,Potency,[3],inactive
same,Potency,[4],inactive
same,Potency,[7],inactive
same,outcome,[8],inactive
same,Potency,[9],inactive
same,outcome,[10],inactive
same,Potency,[11],inactive
CC1=C(/C=C/C(C)=C/C=C/C(C)=C/C=C/C=C(C)/C=C/C=C(C)/C=C/C2=C(C)C[C@@H](O)CC2(C)C)C(C)(C)C[C@H](O)C1,Potency,[1],inactive
same,Potency,[2],inactive
same,Potency,[3],inactive
same,Potency,[4],inactive
same,Potency,[7],inactive
same,outcome,[8],inactive
same,Potency,[9],inactive
same,outcome,[10],inactive
same,Potency,[11],inactive
O=C1CCC(C(=O)O)N1 (stereo unspecified),Potency,[1],inactive
same,Potency,[2],inactive
same,Potency,[3],inactive
same,Potency,[4],inactive
same,Potency,[7],inactive
same,outcome,[8],inactive
same,Potency,[9],inactive
same,outcome,[10],inactive
same,Potency,[11],inactive
same,"activity change, negative = inhibition",[12],-17.5%
COc1ccc2[nH]c3c(c2c1)CCNC3C (stereo unspecified),Potency,[1],inactive
same,Potency,[2],inactive
same,Potency,[3],inactive
same,Potency,[4],inactive
same,Potency,[5],inactive
same,Potency,[6],inactive
CN1C2CCC1CC(OC(=O)C(CO)c1ccccc1)C2 (stereo unspecified),outcome,[13],inactive
same,Potency,[14],inactive
same,Potency,[15],8.91 µM (active)
same,Potency,[16],inactive
same,Potency,[17],inactive
same,Potency,[18],inactive
same,Potency,[19],inactive
same,outcome,[20],inactive
same,Potency,[21],inactive
same,"parasite growth, % of DMSO control",[22],88.6%
same,"parasite growth remaining, % of DMSO control (lower = more inhibition)",[23],94.5%
same,"parasite growth, % of control (lower = inhibition)",[24],62.2%
same,Potency,[1],inactive
same,Potency,[2],inactive
same,Potency,[3],inactive
same,Potency,[4],inactive
same,Potency,[11],inactive
same,"activity change, negative = inhibition",[12],-16.5%
Cn1cccc1-c1cccnc1,Potency,[1],inactive
same,Potency,[2],inactive
same,Potency,[3],inactive
same,Potency,[4],inactive
same,Potency,[5],inactive
same,Potency,[6],inactive
NCC1CCC(C(=O)O)CC1 (stereo unspecified),Potency,[1],inactive
same,Potency,[2],inactive
same,Potency,[3],inactive
same,Potency,[4],inactive
same,outcome,[7],inactive [at 11.4 µM]
same,outcome,[8],inactive [at 11.4 µM]
same,"activity change, negative = inhibition",[9],2.4% [at 11.4 µM] (inactive)
same,outcome,[10],inactive [at 11.4 µM]
same,Potency,[11],inactive
same,Potency,[12],inactive
c1cncc([C@@H]2CCCCN2)c1,Potency,[25],5.01 µM (active) and inactive
same,"activity change, negative = inhibition",[26],-6.22% (inactive)
same,Potency,[27],> 20.6 µM (inactive) and > 46 µM (inactive)
same,outcome,[28],inactive
same,Potency,[29],inactive
same,Potency,[30],2 µM (active)
same,Potency,[31],inactive
same,Potency,[1],inactive
same,Potency,[2],inactive
same,Potency,[3],inactive
same,Potency,[4],inactive
same,Potency,[5],inactive
